Structures are written as SMILES. Results filed as inconclusive are left out. The source made the active and inactive calls. The call rests on the fitted dose curve; in most records, active means well fitted activation curve with a large enough effect; inconclusive means small, poorly fitted or top-dose-only effect; inactive means no such curve, though single readings can be large or run the other way.
Potency means the concentration at half of the fitted maximal effect.

The assay is described as follows: qHTS assay for re-activators of p53 using a Luc reporter: Hit Validation. Further: nearly all actives have a fitted effect of over 75% in size. On activation: 0% is about no effect. The following applies: p53-responsive luciferase reporter cells, luminescence, H1299 line expressing heat-sensitive Ala138Val p53; series mostly up to 46.1 µM; activation: at the top concentration. Put shortly: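 Hit confirmation with a 1:5 dilution series, at 37 deg C for 24 hrs, in H1299 cells co-expressing temperature-sensitive p53-A138V and p53-responsive luciferase. Nocodazole served as control; luminescence read after 10 min with detection reagent.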
For orientation: qHTS replaces the single test concentration by a dilution series.
Regarding `COc1cc(C(=O)NCC(=O)Nc2c(C)cccc2C)ccc1OCc1ccccc1`, the “activation” value was -7.81% (inactive). On the same count and under the same terms, in the case of `Cc1nc2ccccc2nc(C)c1=NOCc1ccccc1Cl` it was 4.17% (inactive). Take `CCCCc1ccc(NC(=S)N2CCCC(CO)C2)cc1` (stereo not drawn): the Potency is 0.651 µM (active). Turning to `Cc1cc(C)c2nc(NNC(=O)c3ccc(S(=O)(=O)N4CCc5ccccc5C4)cc3)sc2c1`, the “activation” value was 352% (inactive).

As for `Cc1ccc2cc3cc(C(=O)N4CCCCCC4)oc3nc2c1`, the Potency is 10.3 µM (active). Regarding `CCc1ccc2[nH]c(=O)c(CN(CCN(CC)CC)C(=O)NC3CCCCC3)cc2c1`, the “activation” value is 44.8% (inactive). As to `COc1ccc(CCC(=O)Nc2ccc(-c3noc(-c4ccc(OC)c(OC)c4)n3)cc2)cc1`, the “activation” value is 28.1% (inactive).

Regarding `C1=C(CCNc2ncnc3nc[nH]c23)CCCC1`, the Potency was 1.64 µM (active). On to `Cc1cc(C)nc(CC(N)=O)n1`, for which the “activation” value was -13% (inactive). On the same count and under the same terms, in the case of `CCN(CC)C(=O)CNC(=S)N(CCCN1CCOCC1)Cc1cccs1` it was -10.4% (inactive); in that of `CCOc1ccc(S(=O)(=O)c2c(C(=O)c3ccc(C)cc3)cnc3cc4c(cc23)OCCO4)cc1`, -37% (inactive). Still for that read-out and setting: in the case of `CCOc1cc(S(=O)(=O)NC2CCCCCC2)ccc1F` it was -12.5% (inactive); in that of `O=C(Nc1ccc(Cl)cc1)Nc1nnc(SCc2ccccc2)s1`, 41.1% (inactive); in that of `O=[N+]([O-])c1ccc(/C=N/NC(=S)Nc2ccccc2F)o1`, 21.4% (inactive). `O=C(Cc1ccccc1)NCc1ccc(F)cc1`: the “activation” value was 34.4% (inactive). For the compound `O=C(NNC(=S)NC1CCCCC1)c1cccs1`, the “activation” value was 0% (inactive).

Regarding `O=[N+]([O-])c1ccc(NC(=S)NCCc2ccc(F)cc2)cc1`, the “activation” value is -18.8% (inactive). `COc1ccc(-c2nnc(SCC(=O)/C(C#N)=C(\C)N)o2)cc1`: the Potency is 0.326 µM (active).

For the compound `COCCSc1nnc(NC(=O)CCS(=O)(=O)c2ccccc2)s1`, the activation is -38.9% [at 9.22 µM] (inactive). Same read-out and setting: the same measure for `Nn1cnnc1N/N=C\c1ccc(-c2ccccc2[N+](=O)[O-])o1`: -84.4% (inactive). Turning to `CC(C)CC(NC(=O)C1CCC(=O)N1)C(=O)NC(CC(C)C)C(=O)N1CCCC1C(N)=O` (stereo not drawn), the “activation” value is -19.8% (inactive). In the case of `CC1CCCN(C(=O)CN2C(=O)c3ccccc3S2(=O)=O)C1` (stereo not drawn), the Potency was 23.1 µM (active). With `C=CCSC1=N/C(=C\c2cc(OCC)c(OC(C)=O)c([N+](=O)[O-])c2)C(=O)S1`, the “activation” value is 4.17% (inactive). The same measure, in the same setting: in the case of `COc1cccc(C2(c3cccc(OC)c3)CC2C(=O)Nc2cccc3ccccc23)c1` (stereo not drawn) it was -28.6% (inactive). Consider `Cc1cc(C(=O)N2CCN(c3ccccc3Cl)CC2)c(C)o1`, for which the Potency was 29.1 µM (active). For `Cc1cccc(-n2nc([N+](=O)[O-])c(=NC3CCN(Cc4ccccc4)CC3)n2O)c1`, the “activation” value was 19.8% (inactive).

With `O=C(NCCN1CCCCC1)Nc1cccc(C(F)(F)F)c1`, the “activation” value was -0.521% (inactive). Turning to `N#C/C(=C\c1ccc(OCc2ccc(Br)cc2)cc1)C(=O)Nc1cccc(C(=O)O)c1`, the Potency is 2.91 µM (active). With `Cc1cccc(C)c1Nc1c(-c2ccccn2)nc2ccccn12`, the “activation” value was 14.1% (inactive).

With `Cc1ccc(OCC(=O)Nc2ccc(Cl)cc2)c([N+](=O)[O-])n1`, the Potency is 16.4 µM (active). For the compound `CCC(=O)Nc1ccc2oc(-c3cccc(C)c3)nc2c1`, the Potency is 0.0731 µM (active).

On to `Cc1ccc(C)c(C(=O)COC(=O)c2n[nH]c3ccccc23)c1`, for which the Potency is 18.4 µM (active). With `O=C(CCS(=O)(=O)c1ccccc1)Nc1nc2c(s1)CCCC2`, the “activation” value is 24.5% (inactive). For `Cc1cc(C(=O)COC(=O)c2ccc(O)cc2)c(C)n1CC(F)(F)F`, the Potency was 20.6 µM (active). As to `O=C(CSCC(=O)Nc1cccc([N+](=O)[O-])c1)Nc1ccccc1`, the “activation” value is -1.56% (inactive). Same read-out and setting: in the case of `O=C(Cn1cc2c(n1)CCCCC2)NC1CCCCCC1` it was 69.8% (inactive). Turning to `Cc1ccc(-c2cc(-c3ccccc3Cl)[nH]n2)c(O)c1`, the Potency was 14.6 µM (active). On the same count and under the same terms, in the case of `CC(C)c1ccc(NC(=O)c2snc3ccc(Cl)cc23)cc1` it was 5.8 µM (active).

For the origin of these results see PubChem BioAssay AID624305 (National Center for Advancing Translational Sciences (NCATS), 2012).
